Compounds without any hit were thinned out: in the full panel of roughly 83,000, 20% have a hit.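 A percent growth of 40 corresponds to 60% growth inhibition; 0 means no net growth; -100 means all cells died. Active threshold: below 10.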 Calls of active or inactive are those of the source.

The test system of one assay is HCC-2998 colon. Nature of the assay: NCI-60 one-dose screen, 48 h (100 = growth as untreated, 0 = no growth, -100 = all killed). The note with it: 10 µM unless noted.
As to `CCN(CC)CCOCC[C@H]1CC[C@H]2[C@@H]3[C@H](C)Cc4cc(OS(N)(=O)=O)ccc4[C@H]3CC[C@]12C`, the growth is -92.7% (active).
For `CCN(CC)c1ccc(/C=C/C(=O)c2cccc(NS(C)(=O)=O)c2)cc1`, the growth was 23.2% (inactive).
On the same count and under the same terms, under `C/C(=C\CCc1ccoc1)CC/C=C(\C)CCCC1COC(=O)C1` (stereo not drawn) stands 107% (inactive).
Same read-out and setting: under `O=C(COc1ccc(/C=C2\Cc3ccccc3C2=O)cc1)c1ccc(Cl)cc1` stands 82.2% (inactive); under `O=C(Nc1cccc(-n2cc(-c3ccncc3)c(-c3cc(O)cc(Cl)c3)n2)c1)Nc1ccc(Cl)c(Cl)c1`, 0.568% (active).
`CCc1nn2c(-c3ccc(Cl)cc3C)c(-c3cc(OC)c(OC)c(OC)c3)nc2s1`: the growth is 86.3% (inactive).
On the same count and under the same terms, under `C[N+]1(C)C2CC[C@@H]1CC(OC(=O)C(O)c1ccccc1)C2` (stereo partly drawn) stands 96.6% (inactive); under `COc1ccc2c(c1)sc1nc(-c3ccc(Br)cc3)cn12`, 115% (inactive).
Still for that read-out and setting: under `O=C(COc1cccc(/C=C2\Cc3ccccc3C2=O)c1)c1ccc(Cl)cc1` stands 102% (inactive); under `O=C1C2C(C(=O)N1CC[Se][Se]CCN1C(=O)C3C(C1=O)[C@H]1C=C[C@@H]3C1)[C@H]1C=C[C@@H]2C1` (stereo partly drawn), 28.6% (inactive); under `COC(=O)[C@H]1[C@H]2C[C@@H]3c4[nH]c5cc(OC)ccc5c4CCN3C[C@H]2C[C@@H](OC(=O)/C=C/c2cc(OC)c(OC)c(OC)c2)[C@@H]1OC`, 105% (inactive).
The same measure, in the same setting: under `CC1C(=O)NC2=Nc3ccccc3C(=O)NN21` (stereo not drawn) stands 100% (inactive).
For `C[C@H]1c2cccc(O)c2C(O)=C2C(=O)[C@]3(O)C(O)=C(C(N)=O)C(=O)[C@@H](N(C)C)[C@@H]3[C@@H](O)[C@@H]21`, the growth was 27.1% (inactive).
The same measure, in the same setting: for `CC(=O)N1N=C(c2ccc(Nc3nc(NCCO)nc(NCCO)n3)cc2)CC1c1ccc(Cl)cc1` (stereo not drawn) the value was 102% (inactive); for `COC(=O)C1=CCC(n2cnc3c(N)ncnc32)O1` (stereo not drawn), 106% (inactive).
Consider `Cc1nn(-c2ccccc2)c2nc(N)c(C3=NCCO3)nc12`, for which the growth was 101% (inactive).
In the case of `CCCc1n(Cc2ccc3ccccc3c2)cc[n+]1Cc1ccc2ccccc2c1`, the growth is -22.9% (active).
On the same count and under the same terms, under `BrC1CC(Br)c2c1c1c(c3c2C(Br)CC3Br)C(Br)CC1Br` (stereo not drawn) stands 87.5% (inactive).
For the molecule `O=C(CNc1ccc2c(c1)C(=O)c1ccccc1C2=O)Nc1ccc2c(c1)C(=O)c1ccccc1C2=O`, the growth was -93.3% (active).
Still for that read-out and setting: for `Cc1ccc(NC(=O)c2sc3nc4c(cc3c2N)C(=O)CCC4)cc1` the value was 80.2% (inactive).
As for `CCCCCCCCN(CCO)CCCCCCCC`, the growth was 114% (inactive).
The same measure, in the same setting: for `COc1cc(-c2nc3nc4sc(C)c(C)c4c(=O)n3[nH]2)cc(OC)c1OC` the value was 94.2% (inactive).
On the same count and under the same terms, under `COC(=O)Nc1ccc2ccc3c(NC(=O)OC)ccc4ccc1c2c43` (tested in a mixture with another compound) stands 57.9% (inactive); under `COc1ccc(Cl)cc1Nc1nc(C(F)(F)F)ccc1C(=O)N/N=C/c1c(Cl)cccc1Cl`, 63.5% (inactive).
Still for that read-out and setting: for `O=C(/C=C/c1cccc(O)c1)c1cccc(-n2cc(-c3ccccc3)[nH]c2=O)c1` the value was -44.2% (active).
As to `COc1ccc2c(=O)c(OC)c(-c3cc(OC)c(OC)c(OC)c3)oc2c1`, the growth was 82.5% (inactive).
For the molecule `CC(=O)Nc1ccc(C(=O)COc2cccc(/C=C3\CCc4ccccc4C3=O)c2)cc1`, the growth is 93.7% (inactive).
With `O=C1Nc2ccc(Cl)cc2[C@@](C#CC2CC2)(C(F)(F)F)O1`, the growth is 108% (inactive).
Still for that read-out and setting: for `CC(C)N(Cc1ccccc1)c1c(Cl)ssc1=O` the value was 113% (inactive).
In the case of `CCCCCc1c(C)[nH]c(/C=C2\N=C(c3ccc[nH]3)C=C2OCc2ccccc2)c1C`, the growth was -87.8% [100 µM] (active).
On the same count and under the same terms, under `COc1cc(/C=C/C(=O)CC(=O)/C=C/c2ccc(OC(=O)C3C4CC5CC(C4)CC3C5)c(OC)c2)ccc1OC(=O)C1C2CC3CC(C2)CC1C3` (stereo not drawn) stands 98.8% (inactive); under `CC[C@H]1CN2CCc3cc(OC)c(OC)cc3C2C[C@@H]1CC1NCCc2cc(OC)c(OC)cc21` (stereo partly drawn), -47.8% (active); under `Cc1ccc(S(=O)(=O)NCCN2c3nc4ccccc4cc3Sc3cc4ccccc4nc32)cc1`, 86.3% (inactive).
The same measure, in the same setting: for `Cn1cnc([N+](=O)[O-])c1Sc1nc(N)nc2nc[nH]c12` the value was 19.6% (inactive); for `O=c1oc2c(cc1-c1ccc([N+](=O)[O-])cc1)C(O)Oc1ccccc1-2` (stereo not drawn), 94.3% (inactive).
On the same count and under the same terms, under `CCCCCc1c(C)[nH]c(/C=C2\N=C(c3ccc[nH]3)C=C2Oc2ccc(Cl)cc2)c1C` stands -17% [100 µM] (active).
Take `CC1C(C)N(C(=O)CCl)c2ccccc2N1C(=O)CCl` (stereo not drawn): the growth was -93.9% (active).
For the molecule `Nc1nc(NC2CC2)c2ncn(C3C=CC(CO)C3)c2n1` (stereo not drawn), the growth was 103% (inactive).
For `O=C(CNC(=O)c1cccc2ccccc12)Nc1ccccc1Oc1ccc(O)cc1`, the growth is 55.6% [5 µM] (inactive).

The subject of another assay is KM12 colon. The description is as above. The note with it: 10 µM unless noted.
Consider `CCN(CC)CCOCC[C@H]1CC[C@H]2[C@@H]3[C@H](C)Cc4cc(OS(N)(=O)=O)ccc4[C@H]3CC[C@]12C`, for which the growth was -80.8% (active).
Same read-out and setting: under `CCN(CC)c1ccc(/C=C/C(=O)c2cccc(NS(C)(=O)=O)c2)cc1` stands 17.1% (inactive); under `C/C(=C\CCc1ccoc1)CC/C=C(\C)CCCC1COC(=O)C1` (stereo not drawn), 93.3% (inactive).
With `O=C(COc1ccc(/C=C2\Cc3ccccc3C2=O)cc1)c1ccc(Cl)cc1`, the growth was 107% (inactive).
Same read-out and setting: under `O=C(Nc1cccc(-n2cc(-c3ccncc3)c(-c3cc(O)cc(Cl)c3)n2)c1)Nc1ccc(Cl)c(Cl)c1` stands 2.26% (active).
On the same count and under the same terms, under `CCc1nn2c(-c3ccc(Cl)cc3C)c(-c3cc(OC)c(OC)c(OC)c3)nc2s1` stands 89% (inactive).
Still for that read-out and setting: under `C[N+]1(C)C2CC[C@@H]1CC(OC(=O)C(O)c1ccccc1)C2` (stereo partly drawn) stands 109% (inactive); under `COc1ccc2c(c1)sc1nc(-c3ccc(Br)cc3)cn12`, 102% (inactive).
On to `O=C(COc1cccc(/C=C2\Cc3ccccc3C2=O)c1)c1ccc(Cl)cc1`, for which the growth was 105% (inactive).
Still for that read-out and setting: under `O=C1C2C(C(=O)N1CC[Se][Se]CCN1C(=O)C3C(C1=O)[C@H]1C=C[C@@H]3C1)[C@H]1C=C[C@@H]2C1` (stereo partly drawn) stands 0.112% (active); under `COC(=O)[C@H]1[C@H]2C[C@@H]3c4[nH]c5cc(OC)ccc5c4CCN3C[C@H]2C[C@@H](OC(=O)/C=C/c2cc(OC)c(OC)c(OC)c2)[C@@H]1OC`, 40.5% (inactive).
Regarding `CC1C(=O)NC2=Nc3ccccc3C(=O)NN21` (stereo not drawn), the growth was 101% (inactive).
On to `C[C@H]1c2cccc(O)c2C(O)=C2C(=O)[C@]3(O)C(O)=C(C(N)=O)C(=O)[C@@H](N(C)C)[C@@H]3[C@@H](O)[C@@H]21`, for which the growth is 54.1% (inactive).
Consider `CC(=O)N1N=C(c2ccc(Nc3nc(NCCO)nc(NCCO)n3)cc2)CC1c1ccc(Cl)cc1` (stereo not drawn), for which the growth is 100% (inactive).
The same measure, in the same setting: under `COC(=O)C1=CCC(n2cnc3c(N)ncnc32)O1` (stereo not drawn) stands 100% (inactive); under `Cc1nn(-c2ccccc2)c2nc(N)c(C3=NCCO3)nc12`, 104% (inactive).
On the same count and under the same terms, under `CCCc1n(Cc2ccc3ccccc3c2)cc[n+]1Cc1ccc2ccccc2c1` stands -63.7% (active); under `BrC1CC(Br)c2c1c1c(c3c2C(Br)CC3Br)C(Br)CC1Br` (stereo not drawn), 129% (inactive).
On the same count and under the same terms, for `O=C(CNc1ccc2c(c1)C(=O)c1ccccc1C2=O)Nc1ccc2c(c1)C(=O)c1ccccc1C2=O` the value was -91.4% (active).
On to `Cc1ccc(NC(=O)c2sc3nc4c(cc3c2N)C(=O)CCC4)cc1`, for which the growth was 56.7% (inactive).
For `CCCCCCCCN(CCO)CCCCCCCC`, the growth is 110% (inactive).
Still for that read-out and setting: for `COc1cc(-c2nc3nc4sc(C)c(C)c4c(=O)n3[nH]2)cc(OC)c1OC` the value was 76.6% (inactive); for `COC(=O)Nc1ccc2ccc3c(NC(=O)OC)ccc4ccc1c2c43` (tested in a mixture with another compound), 32.7% (inactive); for `COc1ccc(Cl)cc1Nc1nc(C(F)(F)F)ccc1C(=O)N/N=C/c1c(Cl)cccc1Cl`, 52.7% (inactive).
Still for that read-out and setting: for `O=C(/C=C/c1cccc(O)c1)c1cccc(-n2cc(-c3ccccc3)[nH]c2=O)c1` the value was -73.3% (active).
As to `COc1ccc2c(=O)c(OC)c(-c3cc(OC)c(OC)c(OC)c3)oc2c1`, the growth was 97.8% (inactive).
For the molecule `CC(=O)Nc1ccc(C(=O)COc2cccc(/C=C3\CCc4ccccc4C3=O)c2)cc1`, the growth was 91% (inactive).
In the case of `O=C1Nc2ccc(Cl)cc2[C@@](C#CC2CC2)(C(F)(F)F)O1`, the growth is 86.1% (inactive).
The same measure, in the same setting: for `CC(C)N(Cc1ccccc1)c1c(Cl)ssc1=O` the value was 106% (inactive); for `CCCCCc1c(C)[nH]c(/C=C2\N=C(c3ccc[nH]3)C=C2OCc2ccccc2)c1C`, -80.9% [100 µM] (active); for `COc1cc(/C=C/C(=O)CC(=O)/C=C/c2ccc(OC(=O)C3C4CC5CC(C4)CC3C5)c(OC)c2)ccc1OC(=O)C1C2CC3CC(C2)CC1C3` (stereo not drawn), 107% (inactive).
For `CC[C@H]1CN2CCc3cc(OC)c(OC)cc3C2C[C@@H]1CC1NCCc2cc(OC)c(OC)cc21` (stereo partly drawn), the growth was -37.2% (active).
As for `Cc1ccc(S(=O)(=O)NCCN2c3nc4ccccc4cc3Sc3cc4ccccc4nc32)cc1`, the growth is 165% (inactive).
The same measure, in the same setting: under `Cn1cnc([N+](=O)[O-])c1Sc1nc(N)nc2nc[nH]c12` stands 23.5% (inactive).
As for `O=c1oc2c(cc1-c1ccc([N+](=O)[O-])cc1)C(O)Oc1ccccc1-2` (stereo not drawn), the growth is 95.4% (inactive).
Consider `CCCCCc1c(C)[nH]c(/C=C2\N=C(c3ccc[nH]3)C=C2Oc2ccc(Cl)cc2)c1C`, for which the growth was -75.5% [100 µM] (active).
The same measure, in the same setting: for `CC1C(C)N(C(=O)CCl)c2ccccc2N1C(=O)CCl` (stereo not drawn) the value was -91.7% (active); for `Nc1nc(NC2CC2)c2ncn(C3C=CC(CO)C3)c2n1` (stereo not drawn), 99.7% (inactive); for `O=C(CNC(=O)c1cccc2ccccc12)Nc1ccccc1Oc1ccc(O)cc1`, 30.1% [5 µM] (inactive).
